Holding throughout (assay): Primary qHTS to identify gynecologic anti-cancer compounds using libraries of approved drugs and bioactive compounds (AID 1345084); further: nearly all actives have a fitted effect of over 55% in size
On the technique in general: qHTS replaces the single test concentration by a dilution series.

One assay relates to CAOV3. The note with it: Gynecologic cancer cell panel viability, ATPlite luminescence, 48 h; series mostly up to 57.5 µM. The method in brief:
(§1)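 Cytotoxicity screen measuring ATP content by luciferase luminescence. Each compound is applied at five concentrations for 48 h at 37 C with 5% CO2.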
On the technique in general: Cellular ATP, detected with luciferase, serves as a proxy for viable cell number.

A further assay relates to HeLa. The note with it: Gynecologic cancer cell panel viability, ATPlite luminescence, 48 h; series mostly up to 57.5 µM. The method in brief: as §1
The test system of another assay is OV90. The note with it: Gynecologic cancer cell panel viability, ATPlite luminescence, 48 h; series mostly up to 57.5 µM. The method, boiled down: as §1
The next assay has as its system Tov-21-G. The conditions noted are these: Gynecologic cancer cell panel viability, ATPlite luminescence, 48 h; series mostly up to 57.5 µM. The method, boiled down: as §1
In the next assay the test system is Tov112D. The note with it: Gynecologic cancer cell panel viability, ATPlite luminescence, 48 h; series mostly up to 57.5 µM. The method in brief: as §1
The subject of the next assay is CASKI. The note with it: Gynecologic cancer cell panel viability, ATPlite luminescence, 48 h; series mostly up to 57.5 µM. The method, boiled down: as §1
For a further assay, the system named is Hek293T. The note with it: Gynecologic cancer cell panel viability, ATPlite luminescence, 48 h, control line for the selectivity index; series mostly up to 57.5 µM. The method in brief:
as §1

The test system of another assay is SKOV3. The conditions noted are these: Gynecologic cancer cell panel viability, ATPlite luminescence, 48 h; series mostly up to 57.5 µM. The method in brief:
as §1

In another assay the test system is Es-2. The conditions noted are these: Gynecologic cancer cell panel viability, ATPlite luminescence, 48 h; series mostly up to 57.5 µM. The method, boiled down:
as §1

A further assay has as its system JEG-3. The conditions noted are these: Gynecologic cancer cell panel viability, ATPlite luminescence, 48 h; series mostly up to 57.5 µM. The method in brief: as §1
The next assay has as its system PA-1. The conditions noted are these: Gynecologic cancer cell panel viability, ATPlite luminescence, 48 h; series mostly up to 57.5 µM. The method, boiled down:
as §1

The results in this text go back to PubChem BioAssay (NCATS).

SMILES strings stand for the structures. Results filed as inconclusive are left out. Unmarked numbers belong to inactive results. The source made the active and inactive calls. The call rests on the fitted dose curve; in most records, active means well fitted cell-killing curve with a large enough effect; inconclusive means small, poorly fitted or top-dose-only effect, or effect the other way; inactive means flat fitted curve, though single readings scatter.
On the % scale 0 is the no-effect control and ±100 the full control effect; potency means the concentration at half of the fitted maximal effect.

In the case of `CC1(C)CC(=O)C2=C(C1)NC(=S)NC2c1cccc(O)c1` (centres undefined), the Potency in the assay on CAOV3 was 3.55 µM (active); in the assay on HeLa, 7.94 µM (active); in the assay with Tov-21-G, 1.26 µM (active); in the assay with Tov112D, 0.891 µM (active). In addition, the Potency entry in the assay on OV90 was “inactive”.
`C=C1C(=O)O[C@H]2C1[C@H](OC(=O)/C(=C/CO)COC(=O)/C(C)=C/CO)CC(=C)[C@@H]1CC(=O)[C@@H](C)[C@@H]12` (some centres undefined): the Potency result in the assay on CAOV3, with CASKI, with HeLa, with Hek293T, in the assay with OV90 and in the assay with Tov112D was “inactive” each time.
For the compound `Cc1cc(-c2cc(O)ccc2Cl)cc2nnc(Nc3ccc(OCCN4CCCC4)cc3)nc12`, the values for the Potency in the assay with CAOV3 and with SKOV3 were 11.2 µM (active) and 28.2 µM (active), respectively.
For `COc1cc2ncnc(N3CCC(Oc4cnc5ccccc5n4)C3)c2cc1OC` (centres undefined), the Potency in the assay with CASKI was 7.08 µM (active); in the assay on Es-2, 3.98 µM (active); in the assay on HeLa it was 1.78 µM (active); in the assay on Hek293T, 3.55 µM (active); in the assay with Tov112D it was 1 µM (active).
Consider `COc1ncc(Nc2ncc([C@H](C)N3CCN(S(C)(=O)=O)CC3)cc2-c2nc(C)nc(N)n2)cc1F`, for which the values for the Potency in the assay with CASKI, in the assay with Hek293T and in the assay on SKOV3 were 1 µM (active), 0.794 µM (active) and 2.82 µM (active), respectively. The Potency entry in the assay with Es-2, with OV90 and with Tov112D was “inactive” each time.
`COc1ccc(-c2ccc3c(N4CCOCC4)nc(N4CC(C)OC(C)C4)nc3n2)cc1CO` (centres undefined): the Potency is 1.12 µM (active) in the assay on CASKI; 1.58 µM (active) in the assay on Hek293T; 2.82 µM (active) in the assay with OV90; 2.51 µM (active) in the assay with PA-1; 0.794 µM (active) in the assay on SKOV3; 1.26 µM (active) in the assay with Tov-21-G. Also, the Potency result in the assay on JEG-3 was “inactive”.
With `N#CC(c1ccnc(OCc2ccc(CN3CCOCC3)cc2)n1)c1nc2ccccc2s1` (centres undefined), the Potency result in the assay on Es-2, in the assay with HeLa, with PA-1 and in the assay on Tov112D was “inactive” throughout. Besides, the Potency is 10 µM (active) in the assay on JEG-3, 7.94 µM (active) with OV90 and 7.94 µM (active) in the assay on SKOV3.
For the compound `COc1ccc(CC2C(=O)NC(C)C(=O)N(C)C3Cc4ccc(cc4)Oc4cc(ccc4OC4OC(CO)C(O)C(O)C4O)CC(C(=O)NC(C)C(=O)NC(C)C(=O)N2C)N(C)C3=O)cc1` (centres undefined), the Potency in the assay with CASKI is 0.631 µM (active); in the assay with Es-2, 0.398 µM (active); in the assay on HeLa, 2 µM (active); with Hek293T, 0.158 µM (active); in the assay on SKOV3 it was 1.41 µM (active); with Tov-21-G, 1.26 µM (active). In the assay on Tov112D, the Potency is 0.501 µM (active).
Consider `CC[C@]1(O)CC2CN(CCc3c([nH]c4ccccc34)[C@@](C(=O)OC)(c3cc4c(cc3OC)N(C)[C@H]3[C@@](O)(C(=O)OC)[C@H](OC(C)=O)[C@]5(CC)C=CCN6CC[C@]43[C@@H]65)C2)C1` (some centres undefined), for which the Potency in the assay on CASKI is 1.12 µM (active); with Es-2, 0.794 µM (active); in the assay with HeLa, 0.708 µM (active); with OV90 it was 3.16 µM (active); with PA-1, 0.282 µM (active); in the assay on Tov-21-G it was 0.316 µM (active). Further, the Potency in the assay on Tov112D was 0.282 µM (active).
For the compound `Nc1ccc(-c2cccc3c(=O)cc(N4CCOCC4)oc23)cc1`, the values for the Potency in the assay on CASKI and with OV90 were 12.6 µM (active) and 11.2 µM (active), respectively. In the assay on JEG-3, the Potency result is “inactive”.
Consider `CC(C)[C@@](C)(O)[C@@H]1CN(c2nc(-c3[nH]nc4ncccc34)c(F)cc2Cl)CCN1`, for which the Potency entry in the assay with CASKI, in the assay on Es-2, with HeLa, with Hek293T, in the assay with OV90 and with Tov112D was “inactive” throughout. In addition, the Potency in the assay on JEG-3 is 25.1 µM (active).
On to `CN(C)c1nc(NC2CCC(NC(=O)c3ccc(F)c(F)c3)CC2)nc2ccccc12` (centres undefined), for which the Potency entry in the assay with CASKI was “inactive”. Moreover, the Potency in the assay with Hek293T was 28.2 µM (active); in the assay with OV90, 11.2 µM (active); in the assay on PA-1, 14.1 µM (active).
For the compound `COC(=O)N1CCC(n2ncc3c(N4CCOCC4)nc(-c4ccc(NC(=O)Nc5ccc(CO)cc5)cc4)nc32)CC1`, the Potency with CASKI was 1.12 µM (active); in the assay on Es-2 it was 1 µM (active); with HeLa, 2.51 µM (active); in the assay on Hek293T, 0.282 µM (active); with JEG-3, 15.8 µM (active); in the assay with OV90 it was 0.794 µM (active). Also, the Potency is 2.51 µM (active) with PA-1 and 0.282 µM (active) in the assay with SKOV3.
Consider `CNC(=O)c1ccccc1Nc1nc(Nc2ccc3c(c2OC)CCC[C@@H](N2CCN(CCO)CC2)C3)ncc1Cl`, for which the Potency in the assay with CASKI is 12.6 µM (active); with OV90, 7.94 µM (active); in the assay with PA-1 it was 10 µM (active); with Tov-21-G it was 10 µM (active).
Consider `CO[C@@H](C)Cn1c(=O)n(C)c2cnc3ccc(-c4cncc(C(C)(C)O)c4)cc3c21`, for which the Potency was 5.01 µM (active) in the assay on CASKI; 6.31 µM (active) in the assay with HeLa; 0.562 µM (active) in the assay on Hek293T; 31.6 µM (active) with JEG-3; 0.891 µM (active) with PA-1.
Take `CC(Oc1ccc2[nH]nc(/C=C/c3cnn(CCO)c3)c2c1)c1c(Cl)cncc1Cl` (centres undefined): the Potency with Es-2 was 20 µM (active); in the assay with HeLa, 1.58 µM (active); with Hek293T it was 10 µM (active); in the assay with PA-1, 6.31 µM (active); in the assay with Tov-21-G, 3.55 µM (active).
On to `C[C@@H]1C[C@H]2O[C@@H]2/C=C\C=C\C(=O)Cc2c(Cl)c(O)cc(O)c2C(=O)O1`, for which the activity change, negative = cytotoxicity with CASKI is -0.527% [at 11.6 µM]; in the assay with Tov112D, -26.2% [at 11.6 µM].
Consider `O=C(Nc1nc2ccccc2n1CCc1ccccc1)c1ccccc1`, for which the Potency result in the assay on CASKI and in the assay with HeLa was “inactive” throughout. For the same compound, the Potency with PA-1 was 31.6 µM (active).
Take `CCn1c(=O)c(-c2ccn[nH]2)cc2c(C)nc(N)nc21`: the Potency with CASKI was 15.8 µM (active); with HeLa, 8.91 µM (active); in the assay on Hek293T it was 8.91 µM (active); with OV90 it was 14.1 µM (active); in the assay on SKOV3, 10 µM (active). The Potency entry with JEG-3 is “inactive”.
